Screens (PubChem BioAssay)
VDR inhibitor: vitamin D3 receptor (human) inhibition | P11473 | VDR-SRC2-3 peptide fluorescence polarization, 2 h | Potency, µM, for the others: max response, negative = inhibition, hits mostly inhibitors | 400,000 compounds, 0.93% hits | AID 504847; note: % is set by controls: 0 for no effect and ±100 for the full control effect
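Measured by FP: displacement of SRC2-3 coactivator peptide from VDR by library compounds, following a two-hour ambient incubation.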
PLK1 PBD block: inhibitors of human PLK1 polo-box domain binding | P53350 | Plk1 PBD binding of FITC phosphopeptide, fluorescence polarization | Potency, µM, for the others: max response, negative = inhibition, actives largely listed as inhibitors | 360,000 compounds, 2.8% hits; note: series mostly up to about 57 µM; % is set by controls: 0 for no effect and ±100 for the full control effect; nearly all actives have a fitted effect of over 65% in size
Target sequence (P53350 whole entry, looked up, the tested form may be a part): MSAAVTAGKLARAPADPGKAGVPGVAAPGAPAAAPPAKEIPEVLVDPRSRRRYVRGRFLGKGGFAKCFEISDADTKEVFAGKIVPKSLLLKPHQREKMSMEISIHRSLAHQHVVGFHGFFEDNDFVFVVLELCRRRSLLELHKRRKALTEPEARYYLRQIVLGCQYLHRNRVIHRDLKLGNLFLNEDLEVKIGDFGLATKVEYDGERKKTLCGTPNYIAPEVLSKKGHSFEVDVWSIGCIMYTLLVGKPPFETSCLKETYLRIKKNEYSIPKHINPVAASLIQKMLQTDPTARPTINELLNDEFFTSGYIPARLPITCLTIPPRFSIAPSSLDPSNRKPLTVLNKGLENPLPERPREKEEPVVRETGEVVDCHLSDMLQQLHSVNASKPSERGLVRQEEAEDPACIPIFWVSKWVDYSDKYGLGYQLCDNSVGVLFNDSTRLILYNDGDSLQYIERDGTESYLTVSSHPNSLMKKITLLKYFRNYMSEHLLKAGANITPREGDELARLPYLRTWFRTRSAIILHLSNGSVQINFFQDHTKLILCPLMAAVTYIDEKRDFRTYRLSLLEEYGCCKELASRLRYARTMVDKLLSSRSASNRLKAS
GLS inhibitor: glutaminase GLS (human) inhibition. O94925. GLS enzymatic activity, qHTS titration. Potency, µM (titrated, usually from 45.5 µM), without a hit: top-dose activity change, negative = inhibition, hits mostly inhibitors. 410,000 compounds, 0.21% hits; note: % is set by controls: 0 for no effect and ±100 for the full control effect
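hKGA; 45 mM KH2PO4 pH 8.2 + 0.02% Tween-20; cpd via pin tool; 1 mM Gln soln; GluOx/HRP/Amplex Red; RT 30 min; fluor. t0 & final.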
PKM2 activator: increases activity of human pyruvate kinase M2; purified PKM2, Kinase-Glo ATP luminescence, activation; response scale: 0% is enzyme alone, no compound; P14618; Potency, µM (titrated, usually from 57.5 µM), for inactives: top-dose activation, most hits filed as activators; AID 1631; 260,000 compounds, 0.34% hits; note: % is set by controls: 0 for no effect and ±100 for the full control effect; nearly all actives have a fitted effect of over 55% in size
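Kinase-Glo luminescence reports ATP generated from ADP (0.1 mM) and PEP (0.5 mM) by purified hPK-M2 after 1 h at room temperature, pH 7.2 imidazole buffer; intermediate enzyme activity allows detecting inhibitors and activators.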
KAT2A inh: inhibitors of human GCN5L2 histone acetyltransferase. Q92830. GCN5L2 HAT assay, ThioGlo1 CoA-SH fluorescence. Potency, µM (doses to about 58.9 µM), without a hit: top-dose activity change, negative = inhibition, most hits filed as inhibitors. 390,000 compounds, 0.21% hits. AID 504327; note: % is set by controls: 0 for no effect and ±100 for the full control effect
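Compounds, pin-transferred from DMSO stocks, meet 20nM GCN5L2 for 15 min before the reaction begins with H3(1-25) peptide (75uM) and acetyl-CoA (70uM). Thiol-reactive ThioGlo1 reports CoA release over 20 min at room temperature.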
Mito fusion yeast: inhibitors of mitochondrial division or activators of mitochondrial fusion; S. cerevisiae fusion-defective mutant growth rescue, CellTiterGlo 48 h; 320,000 compounds, 0.23% hits; AID 485298; Potency, µM (titrated, usually from 46.1 µM), inactives show top-dose growth rescue (activation), hits mostly activators; note: % of control where 0% means no effect; nearly all actives have a fitted effect of over 45% in size
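Compounds are tested for their ability to restore growth of mitochondrial fusion-defective yeast strains at non-permissive 37C in YPEG medium over 48 hours. Viability is quantified by luciferase luminescence.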
The depositor's hits bear a star; ? = inconclusive; · = not tested or not shown; [ ] = remark or other dose. Sampled rows, rich in hits. Any-hit rate of the full collection: about 3.4%. Calls come from the whole dose curve; as a rule, active = well fitted curve in the direction sought with a large enough effect; inconclusive = small, poorly fitted or top-dose-only effect, or another doubt; inactive = no such curve, though single readings can be large; an effect the other way counts as inactive or inconclusive. Potency is the fitted concentration of half-maximal effect.

SMILES	VDR inhibitor	PLK1 PBD block	GLS inhibitor	PKM2 activator	KAT2A inh	Mito fusion yeast
Cc1ccc(S(=O)(=O)Nc2ccc3cc([N+](=O)[O-])ccc3c2[N+](=O)[O-])cc1	20.4%	23.8µM*	?	·	·	·
O=C(O)CC1NCCc2ccccc21 (stereo not given)	-11.7%	29.9µM*	-1.6%	-9.7%	-7.1%	1.1%
COc1ccc([C@H]2CC(=O)C=C(c3cccc(C(F)(F)F)c3)C2)cc1	?	26.7µM*	-6.5%	·	-16.9%	?
CN1CCN(Cc2nc3ccccc3c(=O)n2Cc2nc(-c3ccc4ccccc4c3)cs2)CC1	-2.7%	?	-16.4%	-16.3%	-8.3%	-5.1%
O=C(CCN1C(=O)COc2ccccc21)NCCN1CCc2ccccc2C1	1.7%	0.3%	17.9%	-0.6%	-5.9%	0.8%
COc1ccccc1-n1cnnc1SCC(=O)Nc1nc(C)c(Cl)cc1Cl	5.5%	-2.5%	10.5%	1.6%	-15.3%	-1.5%
O=C(CS(=O)(=O)Cc1ccccc1)N1CCN(c2cccc(C(F)(F)F)c2)CC1	-14.1%	29.9µM*	-0.9%	2.7%	6.5%	-1.1%
O=C(c1ccco1)c1coc2c1cc(O)c1ccccc12	-21.8%	29.9µM*	15.4%	-7.0%	2.3%	-3.9%
CCOC(=O)c1ccc(N2C(=O)C3CCCN3C2=S)cc1 (stereo not given)	-21.4%	11.9µM*	-2.1%	·	44.7%	1.7%
Cc1cccc(C)c1OCC(=O)Nc1c(C(=O)c2ccccc2)oc2ccccc12	?	·	1.3%	·	-6.6%	·
NCCn1oc(=O)[nH]c1=O	13.0%	·	·	·	-16.8%	·
Cc1cc(O)c2c(c1O)C(=O)c1c(O)cc(C)c(O)c1C2=O	?	·	·	·	2.1%	·
CCCCn1c(-c2ccc(OC)cc2)nc2c(=O)n(C)c(=O)[nH]c21	50.1µM*	?	-23.6%	·	-1.0%	7.5%
O=C(NC(C(=O)c1ccccc1)n1cnccc1=O)c1ccccc1 (stereo not given)	-5.2%	-30.0%	19.4%	-3.4%	-2.0%	-0.6%
Nc1ccc2c(c1)OC1(CCCC1)O2	79.4µM*	-18.6%	?	0.1%	14.9%	-0.8%
CCCCC/C=C\C/C=C\C/C=C\CCCCCCC(=O)NCCCC(=O)O	-1.1%	·	·	·	·	·
O=C(c1cccc(OC2CCN(Cc3ccc(F)cc3)CC2)c1)N1CCCC1	-18.0%	21.2µM*	-1.3%	2.3%	-2.9%	-0.2%
O=[N+]([O-])c1ccccc1/C=N/n1c(-c2cccnc2)n[nH]c1=S	-2.7%	-22.7%	0.9%	-26.1%	-4.0%	3.4%
Nc1ccn([C@@H]2O[C@H](C(=O)N3CCCN(Cc4cccs4)CC3)[C@@H](O)[C@H]2O)c(=O)n1	·	5.9%	2.9%	·	·	·
C=CCSc1nc2sc3c(c2c(=O)n1-c1ccccc1)CCN(C)C3	6.9%	-12.6%	-9.3%	·	5.2%	-15.7%
CCCOc1cccc(C(=O)Nc2ccc(-c3nc4ccccc4s3)c(Cl)c2)c1	9.0%	·	-8.1%	·	1.2%	·
CC(=O)Nc1ccc2nc(C3CC3)n(Cc3ccc(Cl)cc3)c(=O)c2c1	-5.1%	4.6%	1.1%	-1.8%	-11.9%	23.2%
CC(=O)N1CCc2c(sc3c2c(=O)n(CCc2ccccc2)c(=O)n3Cc2ccc(F)cc2)C1	-17.3%	·	-4.3%	·	-14.0%	·
Clc1ccc(SCc2cn3ccccc3n2)cc1	-6.7%	-3.4%	-6.4%	0.0%	2.1%	6.8%
CCNc1nc(NCC)nc(-n2cc(C(=O)c3cc(Cl)ccc3O)cn2)n1	3.3%	·	·	·	·	·
SMILES	VDR inhibitor	PLK1 PBD block	GLS inhibitor	PKM2 activator	KAT2A inh	Mito fusion yeast
CC(=O)CSc1ncnc2sc3c(c12)CCC(C)C3 (stereo not given)	-2.4%	23.8µM*	-1.0%	5.8%	-12.2%	0.2%
CCOC(=O)c1c(NC(=O)Cn2nc(C(F)(F)F)cc2C)sc(C)c1C	-10.0%	26.7µM*	10.6%	10.1%	49.1%	2.9%
COc1ccccc1CNC(=O)C1CCN(S(=O)(=O)Cc2ccccc2)CC1	18.4%	·	-4.5%	·	-1.8%	·
CC(=O)Nc1ccc(S(=O)(=O)NNC(=O)COc2ccc(C(C)(C)C)cc2)cc1	-8.2%	26.7µM*	19.6%	-1.1%	-1.2%	-1.6%
Cc1cc(S(=O)(=O)Nc2ncnc3sccc23)ccc1F	·	-20.2%	-5.0%	·	·	·
COCCN(C(=O)COC(=O)CCOc1cccc(C)c1)c1c(N)n(Cc2ccccc2)c(=O)[nH]c1=O	20.9%	-1.1%	-8.9%	·	-1.9%	-7.3%
NS(=O)(=O)c1ccc(CCNC(=O)CCS(=O)(=O)c2ccc(Br)cc2)cc1	-25.9%	?	?	·	-15.3%	-4.0%
FC(F)(F)c1ccccc1/C=N/n1c(COc2ccccc2)n[nH]c1=S	-14.4%	29.9µM*	-6.7%	·	-10.2%	-6.3%
COCCn1c(C)cc(C2=NNC(=Nc3ccccc3)SC2)c1C	8.4%	-15.2%	21.0%	3.1%	-0.6%	0.2%
S=C(NCCc1ccccc1)NN=C1CCCCCC1	-3.6%	26.7µM*	0.1%	7.7%	-14.6%	-1.0%
COC(=O)c1cc2oc3ccccc3c2n1CC(=O)Nc1ccc(C)cc1Cl	6.6%	·	-1.7%	·	-5.9%	·
COC(=O)C1(C)C=CC2(CCCCC2)N1C(=O)c1ccccc1 (stereo not given)	·	·	·	-0.6%	·	·
CCCCCCCC/C=C\CCCCCCCC(=O)OC[C@@H](O)COP(=O)(O)O	-0.6%	·	·	·	-12.9%	·
CCOC(=O)c1ccc(CNCc2ccc(Br)cc2)cc1	-6.7%	-9.0%	1.9%	-6.6%	1.7%	-0.5%
O=C(NC(=S)Nc1ccc(S(=O)(=O)Nc2nccs2)cc1)c1ccccc1F	?	15µM*	-16.4%	3.1%	-13.3%	1.5%
Cc1ccc(NC(=O)C(=Cc2ccc(C(=O)O)cc2)C(=O)Nc2ccc(C)cc2C)c(C)c1	25.1µM*	-7.1%	-8.8%	9.5%	-7.7%	0.8%
CC1CCN(S(=O)(=O)c2cn(CC(=O)Nc3ccc(F)c(Cl)c3)c(=O)c3ccccc23)CC1	-24.8%	·	-0.5%	·	-16.3%	·
Cn1c(Cc2ccccc2)nnc1SCC(=O)N1CCN(c2ccccc2)CC1	-6.9%	-0.8%	7.9%	12.6µM*	1.9%	1.9%
C=C(c1ccc(C(=O)O)cc1)c1cc2c(cc1C)C(C)(C)CCC2(C)C	?	·	20.1%	·	6.31µM*	·
